Experimental data published in PubChem BioAssay AID2283097 (EPA ToxCast).
Results filed as inconclusive are left out. Active and inactive are the calls of the source. Rule for the calls: active = hit-call score of the fitted dose curve at least 0.9, where 1 is the maximum; inconclusive = response in the unintended direction; inactive = score below 0.9.

Biological target: human CYP1B1, CYP1B1 (gene 1545) (UniProt Q16678)
Assay: NVS_ADME_hCYP1B1: NovaScreen (NVS) CYP450-related Enzyme Activity (ADME) Assay for human CYP1B1
Method: NVS_ADME_hCYP1B1 is a biochemical, single-readout assay that uses extracted gene-proteins in a cell-free assay. Measurements were taken 1 hour after chemical dosing in a 96-well plate.NVS_ADME_hCYP1B1 is one of one assay component(s) measured or calculated from the NVS_ADME_hCYP1B1 assay. It is designed to make measurements of enzyme activity, a form of enzyme reporter, as detected with fluorescence intensity signals by Fluorescence technology.Data from the assay component NVS_ADME_hCYP1B1 was analyzed into 1 assay endpoint. This assay endpoint, NVS_ADME_hCYP1B1, was analyzed in the positive analysis fitting direction relative to Acetonitrile as the negative control and baseline of activity. Using a type of enzyme reporter, loss-of-signal activity can be used to understand changes in the enzymatic activity as they relate to the gene CYP1B1. Furthermore, this assay endpoint can be referred to as a primary readout, because this assay has produced multiple assay endpoints where this one serves a enzymatic activity function. To generalize the intended target to other relatable targets, this assay endpoint is annotated to the cyp intended target family, where the subfamily is xenobiotic metabolism. […]

human CYP1B1, CYP1B1 (gene 1545), sequence (Q16678 whole entry, looked up): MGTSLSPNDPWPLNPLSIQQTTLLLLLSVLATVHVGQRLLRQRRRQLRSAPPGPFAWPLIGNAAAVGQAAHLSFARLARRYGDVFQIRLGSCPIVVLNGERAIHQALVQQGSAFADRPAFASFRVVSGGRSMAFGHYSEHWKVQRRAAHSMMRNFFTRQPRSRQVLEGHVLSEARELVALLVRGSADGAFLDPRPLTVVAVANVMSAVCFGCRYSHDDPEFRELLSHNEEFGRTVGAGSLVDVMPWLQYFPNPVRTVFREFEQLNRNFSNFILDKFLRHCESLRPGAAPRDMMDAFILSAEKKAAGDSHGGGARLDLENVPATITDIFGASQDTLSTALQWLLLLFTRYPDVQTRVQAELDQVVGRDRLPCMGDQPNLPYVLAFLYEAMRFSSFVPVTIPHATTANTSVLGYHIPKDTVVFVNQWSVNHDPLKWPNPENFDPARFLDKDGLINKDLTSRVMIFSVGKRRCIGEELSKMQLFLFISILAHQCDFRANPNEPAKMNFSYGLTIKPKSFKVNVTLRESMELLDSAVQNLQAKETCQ

SMILES | AC50
c1ccc2[nH]c(-c3cscn3)nc2c1 | 6.26 µM (active)
C#CCOC(=O)[C@@H](C)Oc1ccc(Oc2ncc(Cl)cc2F)cc1 | 2.14 µM (active)
